Laboratory results from PubChem BioAssay (EPA / NIEHS).
Results filed as inconclusive are left out. The source made the active and inactive calls. The calls were made as follows, unless noted: active = hit-call score of the fitted dose curve at least 0.9, where 1 is the maximum; inconclusive = response in the unintended direction; inactive = score below 0.9.

Legend:
[1] = ATG_TAL_CIS: Attagene CIS-FACTORIAL HepG2 Assay for human TAL Basal Promoter (AID 2282966; active = hit-call score of the fitted dose curve at least 0.9, where 1 is the maximum; inactive = score below 0.9;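 also: background control endpoint measuring basal TAL promoter reporter mRNA not a specific factor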); conditions: HepG2 Attagene cis-factorial TAL promoter reporter; actives raise or lower the signal
Method in brief: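 Endogenous transcription-factor activity is sensed in HepG2 cells through transfected cis-promoter reporter constructs. After 24 h dosing, reporter transcripts are quantified by RT-PCR and capillary electrophoresis. Gain or loss of signal is fitted relative to DMSO.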

[2] = ATG_TGFb_CIS: Attagene CIS-FACTORIAL HepG2 Assay for human Transforming Growth Factor (TGF) (AID 2282967; active = hit-call score of the fitted dose curve at least 0.9, where 1 is the maximum; inactive = score below 0.9); conditions: HepG2 Attagene CIS TGFb reporter, mRNA transcription; actives raise or lower the signal
Method in brief: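 Liver HepG2 line, cis-factorial reporter panel, 24 h dosing. Quantitation: RT-PCR products labeled with 6-FAM, cut with HpaI, resolved by capillary electrophoresis; DMSO-referenced bidirectional analysis.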

[3] = ATG_VDRE_CIS: Attagene CIS-FACTORIAL HepG2 Assay for human Vitamin D Receptor Element (VDRE) (AID 2282968; active = hit-call score of the fitted dose curve at least 0.9, where 1 is the maximum; inactive = score below 0.9); conditions: HepG2 VDRE cis-reporter transcription, actives raise or lower the signal
Method in brief: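 Transfected HepG2 reporter cells, chemical treatment 24 h. RNA isolated, cDNA amplified with reporter-specific primers, products analysed by capillary electrophoresis. Endpoint fitted in both directions versus DMSO.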

[4] = target: Estrogen receptor (Homo sapiens) (UniProt P03372); experiment: ATG_ERa_TRANS: Attagene TRANS-FACTORIAL HepG2 Assay for human Estrogen Receptor alpha (ERa) (AID 2282970); conditions: HepG2 Attagene TRANS ERa GAL4 reporter, mRNA
Method in brief: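 Transfected HepG2 cells carrying GAL4-UAS-driven reporter units were dosed for 24 hours. Total RNA was reverse-transcribed, reporter sequences PCR-amplified, FAM-labelled, HpaI-digested and resolved by capillary electrophoresis. Increases over DMSO control defined activity.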

[5] = target: Steroid hormone receptor ERR1 (Homo sapiens) (UniProt P11474); experiment: ATG_ERRa_TRANS: Attagene TRANS-FACTORIAL HepG2 Assay for human Estrogen-Related Receptor alpha (ERRa) (AID 2282971); conditions: HepG2 Attagene TRANS reporter, ERRa transactivation
Method in brief: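 HepG2 cells were transiently transfected with multiple GAL4-UAS reporter units, then dosed with compound for 24 h. Total RNA was reverse-transcribed, reporter cDNA PCR-amplified and fluorescently labelled, and fragments resolved by capillary electrophoresis; induction was compared with DMSO.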

[6] = target: X-box-binding protein 1 (Homo sapiens) (UniProt P17861); experiment: ATG_Xbp1_CIS: Attagene CIS-FACTORIAL HepG2 Assay for human X-box Binding Protein 1 (XBP1) (AID 2282972; active = hit-call score of the fitted dose curve at least 0.9, where 1 is the maximum; inactive = score below 0.9); conditions: HepG2 XBP1 cis-element reporter, Attagene multiplex; actives raise or lower the signal
Method in brief: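 Human hepatoma HepG2, cis-element reporter system, 24 h treatment; mRNA quantified by RT-PCR/CE fluorescence; fit relative to DMSO.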

[7] = ATG_GAL4_TRANS: Attagene TRANS-FACTORIAL HepG2 Assay for GAL4 (Internal Marker) (AID 2282976); conditions: HepG2 Attagene TRANS GAL4 internal marker reporter
Method in brief: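 Fluorescence from capillary electrophoresis of labelled RT-PCR products quantifies reporter mRNA induction after 24 h dosing of HepG2 cells carrying transfected GAL4-UAS reporter transcription units. Vehicle DMSO serves as baseline.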

[8] = target: Estrogen-related receptor gamma (Homo sapiens) (UniProt P62508); experiment: ATG_ERRg_TRANS: Attagene TRANS-FACTORIAL HepG2 Assay for human Estrogen-Related Receptor gamma (ERRg) (AID 2282977); conditions: HepG2 Attagene TRANS reporter, ERRg transactivation;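 also: hits increase reporter signal over DMSO so potencies reflect activators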
Method in brief: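 Readout: fluorescent reporter-mRNA fragments resolved by capillary electrophoresis after RT-PCR and HpaI cut. Cells: transiently transfected HepG2 carrying GAL4-UAS reporters driven by exogenous NR-Gal4 chimeras, dosed 24 h. Activity fitted upward relative to DMSO baseline.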

[9] = target: Glucocorticoid receptor (Homo sapiens) (UniProt P04150); experiment: ATG_GR_TRANS: Attagene TRANS-FACTORIAL HepG2 Assay for human Glucocorticoid Receptor (GR) (AID 2282978); conditions: HepG2 Attagene TRANS GR reporter, mRNA transcription;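 also: activators score as hits since higher reporter transcript over DMSO is fitted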
Method in brief: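 In this trans-factorial format, exogenous NR-GAL4 chimeric proteins in transfected HepG2 cells regulate GAL4-UAS reporter transcription. After 24 h treatment, reporter mRNA induction relative to DMSO is read by RT-PCR and capillary electrophoresis.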

[10] = target: Bile acid receptor (Homo sapiens) (UniProt Q96RI1); experiment: ATG_FXR_TRANS: Attagene TRANS-FACTORIAL HepG2 Assay for Farnesoid X Receptor (FXR) (AID 2282979); conditions: HepG2 Attagene TRANS FXR-GAL4 reporter transcription;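 also: hits raise reporter mRNA above DMSO so AC50 marks FXR activation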
Method in brief: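 Chimeric FXR-GAL4 activity in transiently transfected human HepG2 liver cells is scored as induction of reporter mRNA after 24 h of dosing. Detection uses RT-PCR with fluorescent labelling and capillary electrophoresis, with DMSO serving as baseline.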

[11] = target: Oxysterols receptor LXR-alpha (Homo sapiens) (UniProt Q13133); experiment: ATG_LXRa_TRANS: Attagene TRANS-FACTORIAL HepG2 Assay for human Liver X Receptor alpha (LXRa) (AID 2282980); conditions: HepG2 Attagene TRANS reporter, LXRa transactivation
Method in brief: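 Transient HepG2 transfectants, 24 h dosing, RT-PCR/CE mRNA reporter quantitation; gain-of-signal vs DMSO.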

[12] = target: Oxysterols receptor LXR-beta (Homo sapiens) (UniProt P55055); experiment: ATG_LXRb_TRANS: Attagene TRANS-FACTORIAL HepG2 Assay for human Liver X Receptor beta (LXRb) (AID 2282981); conditions: HepG2 Attagene TRANS GAL4-LXRb reporter, mRNA
Method in brief: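 Liver-derived HepG2 cells transfected with Gal4-responsive reporters were dosed for 24 h. Activation was scored as rise in reporter mRNA, by RT-PCR and capillary electrophoresis, above DMSO baseline.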

[13] = ATG_M_06_TRANS: Attagene TRANS-FACTORIAL HepG2 Assay for M06 Transcription Factor (Internal Marker) (AID 2282983); conditions: HepG2 Attagene TRANS M06 internal marker reporter;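 also: reporter transcript level by RT-PCR then capillary electrophoresis fluorescence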
Method in brief: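 Human liver HepG2 cells bearing transiently transfected chimeric NR-GAL4 reporter units were treated with chemicals for 24 h. Total RNA was reverse-transcribed, reporter sequences amplified and labelled, then quantified by capillary electrophoresis. Activity was fitted upward relative to DMSO.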

[14] = ATG_M_32_TRANS: Attagene TRANS-FACTORIAL HepG2 Assay for M32 Transcription Factor (Internal Marker) (AID 2282984); conditions: HepG2 Attagene TRANS M32 internal marker reporter;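 also: transcript level of a background control reporter unit measured by RT-PCR and capillary electrophoresis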
Method in brief: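 Fluorescence-detected mRNA induction, HepG2 liver cells, 24 h after dosing. Multiple GAL4-UAS reporter units introduced by transient transfection; background-control endpoint analysed for gain of signal against DMSO.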

[15] = target: Transcriptional activator Myb (Homo sapiens) (UniProt P10242); experiment: ATG_Myb_CIS: Attagene CIS-FACTORIAL HepG2 Assay for human Myeloblastosis (Myb) Proto-Oncogene Transcription Factor (AID 2282986; active = hit-call score of the fitted dose curve at least 0.9, where 1 is the maximum; inactive = score below 0.9); conditions: HepG2 Attagene CIS-FACTORIAL Myb reporter transcription; actives raise or lower the signal
Method in brief: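 Steps: transfect HepG2 with cis-regulated reporter units; dose with chemical for 24 h; isolate RNA, reverse-transcribe, PCR-amplify and FAM-label reporter sequences; digest with HpaI; resolve by capillary electrophoresis. Activity fitted in both directions relative to DMSO.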

[16] = target: Nuclear respiratory factor 1 (Homo sapiens) (UniProt Q16656); experiment: ATG_NRF1_CIS: Attagene CIS-FACTORIAL HepG2 Assay for human Nuclear Respiratory Factor 1 (NRF1) Orphan Gene (AID 2282987; active = hit-call score of the fitted dose curve at least 0.9, where 1 is the maximum; inactive = score below 0.9); conditions: HepG2 NRF1 cis-element reporter, Attagene multiplex; actives raise or lower the signal
Method in brief: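 Fluorescence intensity of labelled reporter cDNA fragments, resolved by capillary electrophoresis, served as readout for NRF1 cis-element activity. Transiently transfected HepG2 cells were dosed for 24 hours; activity in either direction was fitted against DMSO negative control.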

[17] = target: Nuclear receptor subfamily 1 group I member 3 (Homo sapiens) (UniProt Q14994); experiment: ATG_CAR_TRANS: Attagene TRANS-FACTORIAL HepG2 Assay for human Constitutive Androstane Receptor (CAR) (AID 2282969); conditions: HepG2 Attagene TRANS-FACTORIAL CAR reporter;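 also: activators raise reporter mRNA above DMSO so AC50 marks induction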
Method in brief: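 Steps: transient transfection of HepG2 with multiple GAL4-UAS reporter units; 24 h compound incubation; RNA isolation, RT-PCR, 6-FAM primer extension, HpaI digest; capillary electrophoresis. Gain-of-signal relative to DMSO negative control.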

[18] = ATG_M_19_TRANS: Attagene TRANS-FACTORIAL HepG2 Assay for M19 Transcription Factor (Internal Marker) (AID 2282974); conditions: HepG2 Attagene TRANS-FACTORIAL M19 internal marker reporter
Method in brief: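 Cells: human HepG2, transiently transfected with multiplexed reporter transcription units. Exposure: 24 h. Detection: RT-PCR of reporter mRNA with capillary electrophoresis. Analysis: gain-of-signal vs DMSO.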

[19] = target: Hepatocyte nuclear factor 4-alpha (Homo sapiens) (UniProt P41235); experiment: ATG_HNF4a_TRANS: Attagene TRANS-FACTORIAL HepG2 Assay for human Hepatocyte Nuclear Factor 4 alpha (HNF4a) (AID 2282982); conditions: HepG2 HNF4a transactivation reporter, mRNA readout
Method in brief: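 Using HepG2 liver cells transfected with GAL4-UAS reporter units, chemical-induced mRNA increases were assessed after 24 hours. Fluorescent RT-PCR fragments were separated by capillary electrophoresis and compared with DMSO negative controls.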

[20] = target: Nuclear receptor subfamily 4 group A member 2 (Homo sapiens) (UniProt P43354); experiment: ATG_NURR1_TRANS: Attagene TRANS-FACTORIAL HepG2 Assay for human Nuclear Receptor Related Protein 1 (NURR1) (AID 2282985); conditions: HepG2 Attagene TRANS reporter, mRNA readout
Method in brief: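 Chimeric NR-Gal4 proteins were expressed in human HepG2 cells bearing GAL4-UAS reporter units, and induced reporter mRNA was quantified 24 h post-dosing by RT-PCR and capillary electrophoresis.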

Measured: outcome

Chain of Nuclear receptor subfamily 4 group A member 2 (Homo sapiens) (P43354 whole entry, looked up, the tested form may be a part): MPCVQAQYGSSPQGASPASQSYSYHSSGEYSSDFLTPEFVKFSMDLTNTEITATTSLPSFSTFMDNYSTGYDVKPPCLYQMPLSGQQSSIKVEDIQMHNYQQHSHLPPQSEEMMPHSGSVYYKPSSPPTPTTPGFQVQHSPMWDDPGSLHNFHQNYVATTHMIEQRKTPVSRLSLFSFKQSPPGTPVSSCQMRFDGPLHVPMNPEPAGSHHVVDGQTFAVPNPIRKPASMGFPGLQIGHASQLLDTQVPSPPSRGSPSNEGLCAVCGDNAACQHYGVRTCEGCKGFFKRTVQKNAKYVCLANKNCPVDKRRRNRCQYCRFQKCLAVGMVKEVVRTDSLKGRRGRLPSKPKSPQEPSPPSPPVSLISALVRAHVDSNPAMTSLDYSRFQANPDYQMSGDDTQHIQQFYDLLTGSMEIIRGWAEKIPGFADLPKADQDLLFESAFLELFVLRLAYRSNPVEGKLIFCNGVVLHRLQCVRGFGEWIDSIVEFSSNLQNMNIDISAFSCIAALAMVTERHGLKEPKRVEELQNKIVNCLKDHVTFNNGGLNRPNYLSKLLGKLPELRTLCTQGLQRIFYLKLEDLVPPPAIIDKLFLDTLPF
Chain of Steroid hormone receptor ERR1 (Homo sapiens) (P11474 whole entry, looked up, the tested form may be a part): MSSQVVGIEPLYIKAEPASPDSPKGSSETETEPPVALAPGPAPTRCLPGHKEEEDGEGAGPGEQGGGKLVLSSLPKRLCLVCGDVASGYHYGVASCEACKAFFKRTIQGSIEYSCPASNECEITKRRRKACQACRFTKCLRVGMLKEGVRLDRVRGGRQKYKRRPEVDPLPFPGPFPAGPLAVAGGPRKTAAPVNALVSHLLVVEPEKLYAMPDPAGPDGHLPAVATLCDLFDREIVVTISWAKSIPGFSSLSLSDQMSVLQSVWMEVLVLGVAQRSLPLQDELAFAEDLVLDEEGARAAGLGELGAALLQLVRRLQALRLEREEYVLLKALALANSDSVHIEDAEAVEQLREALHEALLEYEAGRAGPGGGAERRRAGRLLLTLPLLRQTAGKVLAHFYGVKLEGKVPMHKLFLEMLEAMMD
Chain of Nuclear respiratory factor 1 (Homo sapiens) (Q16656 whole entry, looked up, the tested form may be a part): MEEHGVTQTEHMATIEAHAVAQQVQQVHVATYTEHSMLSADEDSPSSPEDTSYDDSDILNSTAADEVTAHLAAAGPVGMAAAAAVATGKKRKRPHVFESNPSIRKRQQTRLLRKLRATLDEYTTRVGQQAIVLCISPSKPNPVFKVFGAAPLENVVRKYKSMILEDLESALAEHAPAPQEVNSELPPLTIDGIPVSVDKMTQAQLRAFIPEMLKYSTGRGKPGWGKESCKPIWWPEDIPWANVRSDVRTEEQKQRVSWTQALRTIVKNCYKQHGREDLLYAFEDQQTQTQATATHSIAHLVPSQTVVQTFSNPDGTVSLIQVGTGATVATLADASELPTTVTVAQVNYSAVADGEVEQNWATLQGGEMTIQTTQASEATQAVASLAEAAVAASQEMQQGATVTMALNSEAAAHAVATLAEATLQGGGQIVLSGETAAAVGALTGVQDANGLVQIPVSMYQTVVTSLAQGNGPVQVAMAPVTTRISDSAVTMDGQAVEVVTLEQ
Chain of X-box-binding protein 1 (Homo sapiens) (P17861 whole entry, looked up): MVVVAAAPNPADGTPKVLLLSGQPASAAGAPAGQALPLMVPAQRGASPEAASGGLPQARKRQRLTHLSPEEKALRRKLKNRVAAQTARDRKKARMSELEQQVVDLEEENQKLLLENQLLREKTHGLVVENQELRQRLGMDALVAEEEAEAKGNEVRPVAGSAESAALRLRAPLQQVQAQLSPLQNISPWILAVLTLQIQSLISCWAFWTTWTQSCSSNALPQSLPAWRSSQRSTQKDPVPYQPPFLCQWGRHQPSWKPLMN
Chain of Oxysterols receptor LXR-alpha (Homo sapiens) (Q13133 whole entry, looked up): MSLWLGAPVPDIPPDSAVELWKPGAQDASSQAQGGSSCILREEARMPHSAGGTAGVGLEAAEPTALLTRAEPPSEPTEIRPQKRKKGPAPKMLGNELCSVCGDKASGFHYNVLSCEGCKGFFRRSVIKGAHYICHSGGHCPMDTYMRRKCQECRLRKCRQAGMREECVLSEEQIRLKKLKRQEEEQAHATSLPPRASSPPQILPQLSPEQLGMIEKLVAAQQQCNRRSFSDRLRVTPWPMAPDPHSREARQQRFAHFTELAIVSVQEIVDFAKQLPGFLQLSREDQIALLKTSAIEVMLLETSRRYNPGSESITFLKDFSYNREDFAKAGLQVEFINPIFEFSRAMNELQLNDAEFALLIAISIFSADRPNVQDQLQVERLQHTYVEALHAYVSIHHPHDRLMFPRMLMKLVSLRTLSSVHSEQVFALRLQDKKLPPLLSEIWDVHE
Chain of Transcriptional activator Myb (Homo sapiens) (P10242 whole entry, looked up): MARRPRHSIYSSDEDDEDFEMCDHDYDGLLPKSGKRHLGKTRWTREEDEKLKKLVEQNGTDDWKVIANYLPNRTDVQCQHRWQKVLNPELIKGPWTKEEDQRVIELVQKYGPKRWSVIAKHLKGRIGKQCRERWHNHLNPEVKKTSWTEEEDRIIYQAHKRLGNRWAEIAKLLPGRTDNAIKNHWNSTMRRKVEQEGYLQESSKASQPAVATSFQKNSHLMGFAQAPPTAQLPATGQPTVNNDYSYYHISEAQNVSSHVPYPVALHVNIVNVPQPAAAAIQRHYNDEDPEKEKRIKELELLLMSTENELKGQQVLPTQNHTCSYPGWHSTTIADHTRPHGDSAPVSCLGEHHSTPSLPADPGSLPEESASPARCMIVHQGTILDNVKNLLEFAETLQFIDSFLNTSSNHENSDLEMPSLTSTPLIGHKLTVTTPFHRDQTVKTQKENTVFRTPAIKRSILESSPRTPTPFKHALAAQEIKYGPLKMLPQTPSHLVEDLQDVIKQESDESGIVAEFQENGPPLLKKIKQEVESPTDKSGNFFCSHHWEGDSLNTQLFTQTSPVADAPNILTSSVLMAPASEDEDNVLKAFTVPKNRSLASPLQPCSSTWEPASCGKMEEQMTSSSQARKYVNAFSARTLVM
Chain of Bile acid receptor (Homo sapiens) (Q96RI1 whole entry, looked up, the tested form may be a part): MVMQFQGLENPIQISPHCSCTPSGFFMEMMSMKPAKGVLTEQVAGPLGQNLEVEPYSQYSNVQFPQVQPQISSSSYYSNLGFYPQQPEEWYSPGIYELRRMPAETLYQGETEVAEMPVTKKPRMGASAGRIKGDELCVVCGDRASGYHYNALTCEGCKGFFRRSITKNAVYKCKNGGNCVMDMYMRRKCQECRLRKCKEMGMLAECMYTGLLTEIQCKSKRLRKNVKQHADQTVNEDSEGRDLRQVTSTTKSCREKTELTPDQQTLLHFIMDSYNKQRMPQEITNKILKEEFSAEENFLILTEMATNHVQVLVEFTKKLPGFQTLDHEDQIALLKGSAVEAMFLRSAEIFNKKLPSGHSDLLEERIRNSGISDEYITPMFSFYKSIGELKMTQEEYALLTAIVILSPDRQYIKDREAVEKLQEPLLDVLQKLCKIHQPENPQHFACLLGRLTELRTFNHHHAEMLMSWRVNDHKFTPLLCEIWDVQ
Chain of Hepatocyte nuclear factor 4-alpha (Homo sapiens) (P41235 whole entry, looked up, the tested form may be a part): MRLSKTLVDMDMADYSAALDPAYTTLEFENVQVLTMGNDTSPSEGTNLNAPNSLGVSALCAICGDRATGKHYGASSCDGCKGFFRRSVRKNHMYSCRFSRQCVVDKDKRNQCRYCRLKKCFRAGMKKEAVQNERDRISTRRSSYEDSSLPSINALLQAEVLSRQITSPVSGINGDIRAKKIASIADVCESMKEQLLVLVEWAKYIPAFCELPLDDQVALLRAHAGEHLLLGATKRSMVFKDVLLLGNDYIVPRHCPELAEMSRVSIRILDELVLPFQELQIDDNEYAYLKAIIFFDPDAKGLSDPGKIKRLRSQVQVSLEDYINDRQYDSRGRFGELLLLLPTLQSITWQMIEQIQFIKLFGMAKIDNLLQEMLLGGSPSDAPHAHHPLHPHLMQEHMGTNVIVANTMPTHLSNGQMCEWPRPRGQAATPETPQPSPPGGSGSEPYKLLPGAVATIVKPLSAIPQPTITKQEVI
Chain of Glucocorticoid receptor (Homo sapiens) (P04150 whole entry, looked up, the tested form may be a part): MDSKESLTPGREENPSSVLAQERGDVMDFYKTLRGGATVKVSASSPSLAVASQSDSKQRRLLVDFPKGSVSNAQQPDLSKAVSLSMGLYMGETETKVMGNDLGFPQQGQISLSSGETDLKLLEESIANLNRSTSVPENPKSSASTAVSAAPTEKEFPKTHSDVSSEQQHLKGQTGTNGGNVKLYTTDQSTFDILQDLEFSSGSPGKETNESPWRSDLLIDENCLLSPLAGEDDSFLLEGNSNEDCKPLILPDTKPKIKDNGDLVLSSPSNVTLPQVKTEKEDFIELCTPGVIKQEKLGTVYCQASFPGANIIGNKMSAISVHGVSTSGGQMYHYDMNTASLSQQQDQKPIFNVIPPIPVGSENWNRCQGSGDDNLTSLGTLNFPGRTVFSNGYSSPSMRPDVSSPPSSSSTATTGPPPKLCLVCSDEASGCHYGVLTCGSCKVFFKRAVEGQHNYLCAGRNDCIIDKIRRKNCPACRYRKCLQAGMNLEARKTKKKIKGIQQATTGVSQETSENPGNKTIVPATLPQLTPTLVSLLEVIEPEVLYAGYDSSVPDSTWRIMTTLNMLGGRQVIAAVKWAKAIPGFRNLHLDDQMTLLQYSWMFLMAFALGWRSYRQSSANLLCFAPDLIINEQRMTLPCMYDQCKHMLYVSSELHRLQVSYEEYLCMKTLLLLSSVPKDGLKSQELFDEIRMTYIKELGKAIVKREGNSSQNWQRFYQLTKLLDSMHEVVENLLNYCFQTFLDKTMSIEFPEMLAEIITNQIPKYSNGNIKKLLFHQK
Chain of Nuclear receptor subfamily 1 group I member 3 (Homo sapiens) (Q14994 whole entry, looked up, the tested form may be a part): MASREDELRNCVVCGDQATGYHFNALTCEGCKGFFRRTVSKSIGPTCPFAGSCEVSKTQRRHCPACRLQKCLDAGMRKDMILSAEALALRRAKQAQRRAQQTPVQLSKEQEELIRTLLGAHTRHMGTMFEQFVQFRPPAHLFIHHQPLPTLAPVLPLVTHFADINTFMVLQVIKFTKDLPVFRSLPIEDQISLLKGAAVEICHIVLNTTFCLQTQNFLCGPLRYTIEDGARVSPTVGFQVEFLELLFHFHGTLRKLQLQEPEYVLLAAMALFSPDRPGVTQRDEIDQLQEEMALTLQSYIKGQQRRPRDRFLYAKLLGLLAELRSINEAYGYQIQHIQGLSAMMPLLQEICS

O=CC(F)(F)C(F)(F)C(F)(F)C(F)F
not listed: [17] | [18] | [19] | [20]
inactive: all other assays above

CC(C)[C@@H]1CC[C@@H](C)C[C@H]1O
not listed: [4] | [5] | [6] | [8] | [9] | [11] | [12] | [13]
inactive: all other assays above

Cc1cc(C(=C2C=CC(=Nc3ccc(S(=O)(=O)O)cc3)C=C2)c2ccc(Nc3ccc(S(=O)(=O)O)cc3)cc2)cc(S(=O)(=O)O)c1N
not listed: [4] | [7] | [8] | [10] | [18] | [20]
inactive: all other assays above

FC(F)(F)C(F)(F)C(F)(F)C(F)(F)I
not listed: [7] | [8] | [9] | [11] | [17] | [19] | [20]
inactive: all other assays above

O=C(O)CN(CCCN(CC(=O)O)CC(=O)O)CC(=O)O
not listed: [4] | [5] | [8] | [9] | [14] | [18]
inactive: all other assays above

CC1CNCC(C)O1 (stereo not drawn)
not listed: [4] | [5] | [8] | [18] | [20]
inactive: all other assays above

CCCCCC(C)OC(=O)COc1ccc(Cl)c2cccnc12 (stereo not drawn)
inactive: [1] | [2] | [3] | [17] | [7] | [9] | [10] | [19] | [13] | [15] | [16]

CCCCN(C)C
not listed: [4] | [5] | [7] | [8] | [11] | [14] | [18]
inactive: all other assays above
